Active and inactive are the calls of the source. The calls were made as follows: active = hit-call score of the fitted dose curve at least 0.9, where 1 is the maximum; inactive = score below 0.9.
Read-out: Interleukin-1 alpha (IL1a), IL1A (gene 3552)
Assay: BSK_LPS_IL1a: BioMAP Diversity Plus: LPS Assay for Interleukin-1 alpha (IL1a) Biomarker Activity (AID 2283080)
Conditions: primary human HUVEC with PBMC; actives raise or lower the signal
Method in brief: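 ELISA read-out of IL-1 alpha from a human primary vascular co-culture (endothelium plus PBMC) under LPS, sampled 24 hours post-dosing. Activity was fitted in both directions relative to DMSO controls.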

| Compound | outcome | AC50 |
| --- | --- | --- |
| CN(C)C(=O)Cl | inactive | – |
| CCC(C)(C)c1ccc(O)cc1 | inactive | – |
| CCOP(=S)(OCC)SCn1nnc2ccccc2c1=O | inactive | – |
| c1cc2c3c(cccc3c1)CC2 | inactive | – |
| O=c1ssc(Cl)c1Cl | – | 4.19 µM (active) |
| O=S(=O)(F)C(F)(F)C(F)(F)C(F)(F)C(F)(F)C(F)(F)C(F)(F)C(F)(F)C(F)(F)F | inactive | – |
| CCOP(=S)(S)OCC | – | 36.6 µM (active) |
| OCC(F)(F)OC(F)(F)C(F)(F)OC(F)(F)CO | inactive | – |
| ClC(Cl)(Cl)c1ccccc1 | inactive | – |
| CC(Cc1ccc(OCC(=O)O)cc1)NCC(O)c1csc(C(F)(F)F)n1 (configuration not stated) | inactive | – |
| CC(C)(C)c1ccc(O)cc1 | inactive | – |
| O=C(O)C(F)(F)OC(F)(F)C(F)(F)OC(F)(F)C(=O)O | inactive | – |
| c1ccc(OP(Oc2ccccc2)Oc2ccccc2)cc1 | inactive | – |
| OCC1CO1 (configuration not stated) | inactive | – |
| NC(=O)C(F)(F)C(F)(F)F | inactive | – |
| O=[N+]([O-])c1ccccc1 | inactive | – |
| Nc1ccc(Cl)cc1 | inactive | – |
| O=[N+]([O-])c1ccc(Cl)c(Cl)c1 | inactive | – |
| CCOP(=S)(Oc1ccc([N+](=O)[O-])cc1)c1ccccc1 (configuration not stated) | inactive | – |
| CC(C)(C)OOC(C)(C)C | inactive | – |
| CCCCN(CCCC)N=O | inactive | – |
| Cc1ccc(O)cc1C | inactive | – |
| O=C(O)C(Cl)Cl | inactive | – |
| c1nc[nH]n1 | inactive | – |
| c1ccc2c(c1)Nc1ccccc1S2 | inactive | – |
| COP(=O)(CCC(=O)NCO)OC | inactive | – |
| CCOS(=O)(=O)OCC | inactive | – |
| Nc1ccc([N+](=O)[O-])cc1Cl | inactive | – |

Read-out: Monocyte Chemoattractant Protein-1 (MCP1), CCL2 (gene 6347)
Assay: BSK_LPS_MCP1: BioMAP Diversity Plus: LPS Assay for Monocyte Chemoattractant Protein-1 (MCP1) Biomarker Activity (AID 2283081);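 as to AC50: secreted MCP-1 protein quantified by ELISA in culture supernatant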
Conditions: primary human HUVEC with PBMC; actives raise or lower the signal
Method in brief: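 Human endothelial–PBMC co-cultures were dosed with chemical, then LPS-driven MCP-1 levels were quantified by ELISA at 24 h. Activity in either direction was fitted versus DMSO negative control.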

| Compound | outcome | AC50 |
| --- | --- | --- |
| CN(C)C(=O)Cl | inactive | – |
| CCC(C)(C)c1ccc(O)cc1 | inactive | – |
| CCOP(=S)(OCC)SCn1nnc2ccccc2c1=O | inactive | – |
| c1cc2c3c(cccc3c1)CC2 | inactive | – |
| O=c1ssc(Cl)c1Cl | – | 6.46 µM (active) |
| O=S(=O)(F)C(F)(F)C(F)(F)C(F)(F)C(F)(F)C(F)(F)C(F)(F)C(F)(F)C(F)(F)F | inactive | – |
| CCOP(=S)(S)OCC | inactive | – |
| OCC(F)(F)OC(F)(F)C(F)(F)OC(F)(F)CO | inactive | – |
| ClC(Cl)(Cl)c1ccccc1 | inactive | – |
| CC(Cc1ccc(OCC(=O)O)cc1)NCC(O)c1csc(C(F)(F)F)n1 (configuration not stated) | inactive | – |
| CC(C)(C)c1ccc(O)cc1 | inactive | – |
| O=C(O)C(F)(F)OC(F)(F)C(F)(F)OC(F)(F)C(=O)O | inactive | – |
| c1ccc(OP(Oc2ccccc2)Oc2ccccc2)cc1 | inactive | – |
| OCC1CO1 (configuration not stated) | inactive | – |
| NC(=O)C(F)(F)C(F)(F)F | inactive | – |
| O=[N+]([O-])c1ccccc1 | inactive | – |
| Nc1ccc(Cl)cc1 | inactive | – |
| O=[N+]([O-])c1ccc(Cl)c(Cl)c1 | inactive | – |
| CCOP(=S)(Oc1ccc([N+](=O)[O-])cc1)c1ccccc1 (configuration not stated) | inactive | – |
| CC(C)(C)OOC(C)(C)C | inactive | – |
| CCCCN(CCCC)N=O | inactive | – |
| Cc1ccc(O)cc1C | inactive | – |
| O=C(O)C(Cl)Cl | inactive | – |
| c1nc[nH]n1 | inactive | – |
| c1ccc2c(c1)Nc1ccccc1S2 | inactive | – |
| COP(=O)(CCC(=O)NCO)OC | inactive | – |
| CCOS(=O)(=O)OCC | inactive | – |
| Nc1ccc([N+](=O)[O-])cc1Cl | inactive | – |

Read-out: not listed separately
Assay: BSK_LPS_PGE2: BioMAP Diversity Plus: LPS Assay for Prostaglandin E2 (PGE2) Biomarker Activity (AID 2283082);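 as to AC50: secreted prostaglandin E2 measured by ELISA in LPS-stimulated co-culture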
Conditions: primary human HUVEC with PBMC; actives raise or lower the signal
Method in brief: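 HUVEC plus human PBMC co-culture stimulated with LPS; secreted PGE2 quantified by ELISA 24 h after chemical dosing. Activity fitted bidirectionally against DMSO baseline; parallel SRB staining (0.1% SRB after 10% TCA fixation, 560 nm) flags overt cytotoxicity.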

| Compound | outcome | AC50 |
| --- | --- | --- |
| CN(C)C(=O)Cl | inactive | – |
| CCC(C)(C)c1ccc(O)cc1 | inactive | – |
| CCOP(=S)(OCC)SCn1nnc2ccccc2c1=O | inactive | – |
| c1cc2c3c(cccc3c1)CC2 | inactive | – |
| O=c1ssc(Cl)c1Cl | – | 2.22 µM (active) |
| O=S(=O)(F)C(F)(F)C(F)(F)C(F)(F)C(F)(F)C(F)(F)C(F)(F)C(F)(F)C(F)(F)F | inactive | – |
| CCOP(=S)(S)OCC | inactive | – |
| OCC(F)(F)OC(F)(F)C(F)(F)OC(F)(F)CO | inactive | – |
| ClC(Cl)(Cl)c1ccccc1 | inactive | – |
| CC(Cc1ccc(OCC(=O)O)cc1)NCC(O)c1csc(C(F)(F)F)n1 (configuration not stated) | inactive | – |
| CC(C)(C)c1ccc(O)cc1 | – | 3.65 µM (active) |
| O=C(O)C(F)(F)OC(F)(F)C(F)(F)OC(F)(F)C(=O)O | inactive | – |
| c1ccc(OP(Oc2ccccc2)Oc2ccccc2)cc1 | inactive | – |
| OCC1CO1 (configuration not stated) | inactive | – |
| NC(=O)C(F)(F)C(F)(F)F | inactive | – |
| O=[N+]([O-])c1ccccc1 | inactive | – |
| Nc1ccc(Cl)cc1 | inactive | – |
| O=[N+]([O-])c1ccc(Cl)c(Cl)c1 | inactive | – |
| CCOP(=S)(Oc1ccc([N+](=O)[O-])cc1)c1ccccc1 (configuration not stated) | inactive | – |
| CC(C)(C)OOC(C)(C)C | inactive | – |
| CCCCN(CCCC)N=O | inactive | – |
| Cc1ccc(O)cc1C | – | 4.57 µM (active) |
| O=C(O)C(Cl)Cl | inactive | – |
| c1nc[nH]n1 | inactive | – |
| c1ccc2c(c1)Nc1ccccc1S2 | – | 0.374 µM (active) |
| COP(=O)(CCC(=O)NCO)OC | inactive | – |
| CCOS(=O)(=O)OCC | inactive | – |
| Nc1ccc([N+](=O)[O-])cc1Cl | inactive | – |

Read-out: Macrophage colony-stimulating factor (MCSF), CSF1 (gene 1435)
Assay: BSK_LPS_MCSF: BioMAP Diversity Plus: LPS Assay for Macrophage colony-stimulating factor (MCSF) Biomarker Activity (AID 2283083)
Conditions: primary human HUVEC with PBMC; actives raise or lower the signal
Method in brief: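 ELISA readout of M-CSF after 24 h compound exposure in a human endothelial/PBMC co-culture. Activity, in either direction, is fitted relative to DMSO vehicle.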

| Compound | outcome | AC50 |
| --- | --- | --- |
| CN(C)C(=O)Cl | inactive | – |
| CCC(C)(C)c1ccc(O)cc1 | inactive | – |
| CCOP(=S)(OCC)SCn1nnc2ccccc2c1=O | – | 20 µM (active) |
| c1cc2c3c(cccc3c1)CC2 | inactive | – |
| O=c1ssc(Cl)c1Cl | – | 4.28 µM (active) |
| O=S(=O)(F)C(F)(F)C(F)(F)C(F)(F)C(F)(F)C(F)(F)C(F)(F)C(F)(F)C(F)(F)F | inactive | – |
| CCOP(=S)(S)OCC | inactive | – |
| OCC(F)(F)OC(F)(F)C(F)(F)OC(F)(F)CO | inactive | – |
| ClC(Cl)(Cl)c1ccccc1 | inactive | – |
| CC(Cc1ccc(OCC(=O)O)cc1)NCC(O)c1csc(C(F)(F)F)n1 (configuration not stated) | inactive | – |
| CC(C)(C)c1ccc(O)cc1 | inactive | – |
| O=C(O)C(F)(F)OC(F)(F)C(F)(F)OC(F)(F)C(=O)O | inactive | – |
| c1ccc(OP(Oc2ccccc2)Oc2ccccc2)cc1 | inactive | – |
| OCC1CO1 (configuration not stated) | inactive | – |
| NC(=O)C(F)(F)C(F)(F)F | inactive | – |
| O=[N+]([O-])c1ccccc1 | inactive | – |
| Nc1ccc(Cl)cc1 | inactive | – |
| O=[N+]([O-])c1ccc(Cl)c(Cl)c1 | inactive | – |
| CCOP(=S)(Oc1ccc([N+](=O)[O-])cc1)c1ccccc1 (configuration not stated) | – | 13.7 µM (active) |
| CC(C)(C)OOC(C)(C)C | inactive | – |
| CCCCN(CCCC)N=O | inactive | – |
| Cc1ccc(O)cc1C | inactive | – |
| O=C(O)C(Cl)Cl | inactive | – |
| c1nc[nH]n1 | inactive | – |
| c1ccc2c(c1)Nc1ccccc1S2 | inactive | – |
| COP(=O)(CCC(=O)NCO)OC | inactive | – |
| CCOS(=O)(=O)OCC | inactive | – |
| Nc1ccc([N+](=O)[O-])cc1Cl | inactive | – |

Source: PubChem BioAssay (EPA / NIEHS)
